Reference: PubChem BioAssay (Tox21)
Results filed as inconclusive are left out. Where a call stands in place of a potency, no number is given. Calls of active or inactive are those of the source. Calls follow the shape of the dose curve; as a rule, active = well fitted activation curve with a large enough effect in the repeat runs; inconclusive = weak or mixed curves; inactive = flat fitted curve, though single readings scatter.

Experiment: A CellTox Green Cytotoxicity Assay to monitor cytotoxicity in HepG2 cells - 8 hour (AID 1224890); also: nearly all actives have a fitted effect of over 45% in size
Details: CellTox Green fluorescence; series mostly up to 76.8 µM
Text: National Center for Advancing Translational Sciences [NCATS]
NIH Chemical Genomics Center [NCGC]
U.S. Environmental Protection Agency [EPA]
National Institutes of Environmental Health Sciences [NIEHS]
National Toxicology Program [NTP]
Cell-based models are critical for drug discovery. Determining the natural cytotoxic effects resulting from test compounds is an essential research activity. A CellTox Green Cytotoxicity Assay to monitor cytotoxicity in real time of continues cell culture during 40 hours of the compound treatment was used to screen Tox21 10K library compounds in HepG2 cells. CellTox Green Cytotoxicity Assay is a nonlytic, homogeneous, biofluorescent method to measure cytotoxicity in cell culture after experimental manipulation. The assay system uses a proprietary asymmetric cyanine dye that is excluded from viable cells but preferentially stains the dead cell's DNA. […] Viable cells produce no appreciable increases in fluorescence. Therefore, the fluorescence signal produced by the binding interaction with dead cell DNA is proportional to cytotoxicity.
The mixture of HepG2 cell suspension and reagents were dispensed at 600cells/6 ul/well in 1536-well tissue culture treated black solid bottom plates using a Multidrop dispenser. After the assay plates were incubated at a 37 C/5% CO2 incubator for 5 hours, 23 nL of compounds dissolved in DMSO, positive and negative controls was transferred to the assay plate by a pintool work station. The plates were incubated at 37 C for 40 hours. The fluorescence intensity were measured at 0h, 8h, 16h, 24h, 32h and 40h time points using ViewLux plate reader during compound treatment.
Potency is read from the fitted curve at half-maximal effect.

Compound | Potency
CC(=O)Nc1cc(S(=O)(=O)O)cc2cc(S(=O)(=O)O)c(N=Nc3ccccc3)c(O)c12 | inactive
CN1C(=O)OC(C)(C)C1=O | inactive
C=C1C[C@@]23CC[C@H]4[C@@](C)(CCC[C@@]4(C)C(=O)O[C@@H]4O[C@H](CO)[C@@H](O)[C@H](O)[C@H]4O)[C@@H]2CC[C@]1(O[C@@H]1O[C@H](CO)[C@@H](O)[C@H](O[C@@H]2O[C@H](CO)[C@@H](O)[C@H](O)[C@H]2O)[C@H]1O[C@@H]1O[C@H](CO)[C@@H](O)[C@H](O)[C@H]1O)C3 | inactive
Cc1ccccc1S | inactive
Nc1cccc2c1CN(C1CCC(=O)NC1=O)C2=O (stereo not given) | inactive
Clc1cc(Cl)nc(Cl)n1 | inactive
Cc1cc(O)c(C)c(C)c1O | inactive
CCCCCC[C@@H](O)C/C=C\CCCCCCCC(=O)OCC(O)CO (stereo not given in full) | inactive
CC(=O)Oc1ccc([N+](=O)[O-])cc1CCl | inactive
CC(C)(C)C(=O)C(=O)O | inactive
COc1ccccc1Oc1c(NS(=O)(=O)c2ccc(C(C)(C)C)cc2)nc(-c2ncccn2)nc1OCCO | inactive
CCn1cc(C(=O)O)c(=O)c2cc(F)c(N3CCNCC3)cc21 | inactive
c1cc(N(CC2CO2)CC2CO2)ccc1Cc1ccc(N(CC2CO2)CC2CO2)cc1 (stereo not given) | inactive
O=C1c2ccccc2C(=O)C1c1ccc(Br)cc1 | inactive
CNC(=O)c1cnn(-c2nc(N)c3ncn([C@@H]4O[C@H](CO)[C@@H](O)[C@H]4O)c3n2)c1 | inactive
CC1(C)[C@H](C(=O)O)N2C(=O)C[C@H]2S1(=O)=O | inactive
C=C/C(C)=C/C/C=C(\C)CCC=C(C)C | inactive
CC(C)COCC(CN(Cc1ccccc1)c1ccccc1)N1CCCC1 (stereo not given) | 23.9 µM (active)
CC1CC(OC(=O)C(O)c2ccccc2)CC(C)(C)N1C (stereo not given) | inactive
COc1cc(C(=O)NC2CCN(C)CC2)ccc1Nc1ncc2c(n1)N(C1CCCC1)CC(F)(F)C(=O)N2C | 50.4 µM (active)

Compound | Potency
Cc1cccc(N(C)C(=S)Oc2ccc3c(c2)CCC3)c1 | inactive
O=C(Cn1ccnc1[N+](=O)[O-])NCCO | inactive
CN1CC(=O)N2[C@H](c3ccc4c(c3)OCO4)c3[nH]c4ccccc4c3C[C@@H]2C1=O | inactive
C=CC(=O)[O-].C=CC(=O)[O-].[Zn+2] | inactive
C(=C\c1ccccc1)/c1ccccc1 | inactive
O=C=Nc1cccc(C(F)(F)F)c1 | inactive
CC[C@]1(O)C[C@H]2CN(CCc3c([nH]c4ccccc34)[C@@](C(=O)OC)(c3cc4c(cc3OC)N(C=O)[C@H]3[C@@](O)(C(=O)OC)[C@H](OC(C)=O)[C@]5(CC)C=CCN6CC[C@]43[C@@H]65)C2)C1 | inactive
Cc1ccc2c(Br)cc(Br)c(O)c2n1 | inactive
CCCCN(CCN(CCCC)C(=O)N1CCOCC1)C(=O)N1CCOCC1 | inactive
O=C1NCCN1CCO | inactive
C=CC(C)(CCC=C(C)C)OC(=O)CC(C)C (stereo not given) | inactive
CCC(C)(C)OC | inactive
O=c1[nH]ncc2ccccc12 | inactive
CC(C)(O)c1ccc(CNC(=O)c2cccnc2Oc2ccc3nonc3c2)cc1 | inactive
O=C(OC(=O)c1ccccc1)c1ccccc1 | inactive
CC(C)c1nc(CN(C)C(=O)N[C@H](C(=O)N[C@@H](Cc2ccccc2)C[C@H](O)[C@H](Cc2ccccc2)NC(=O)OCc2cncs2)C(C)C)cs1 | inactive
CCN(CC)CCNC(=O)COc1ccc(OC)cc1 | inactive
CC(=O)OCCN(CCOC(C)=O)c1ccc(N=Nc2ccc([N+](=O)[O-])cc2C#N)cc1 | inactive
CCCC(C(=O)OCCN(CC)CC)(c1ccccc1)c1ccccc1 | inactive
CN1CCCN=C1COC(=O)C(O)(c1ccccc1)C1CCCCC1 (stereo not given) | inactive
